Assay outcomes: PubChem, several laboratories
Only some compounds are listed: those with a hit (about 1.6% of all), similar ones and a draw of the others.
GRK2 inh – compounds blocking aptamer binding on GRK2 – biochemical, human GRK2, bead flow cytometry, HTS, primary screen. Beta-adrenergic receptor kinase 1 (Homo sapiens), P25098. FAM-aptamer displacement from GRK2. inhibition of aptamer binding, % at 10 µM. hit rate 0.59% among 330,000. AID 488847, 2010;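 active = inhibition of aptamer binding above 40%, roughly 3 SD of noise, on plates passing a quality check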;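 note: median bead fluorescence of bound FAM aptamer so fluorescent compounds give negative values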
Yeast superoxide – reduction of superoxide in aged yeast, primary screen, HTS. S. cerevisiae aged cells, superoxide DHE fluorescence; active compounds read low. superoxide response (% of plate mean), % at 10 µM. hit rate 0.18% among 330,000;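 active = superoxide response under a set limit, about three screen SD below normal, cut at about 65% in these data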;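 note: yeast aged for seven days with compound at 30 °C before DHE staining; 100% = average MFI of all compound-treated wells on the plate with controls excluded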
ATG4B inhibitor – ATG4B protease inhibitors, primary screen, biochemical, fluorescence, uHTS; inhibition, % at 8.33 µM; hit rate 0.51% among 340,000; AID 504462, 2011; ATG4B cleavage of LC3-PLA2, NBD-HPC fluorescence, 1 h; Cysteine protease ATG4B (Homo sapiens), Q9Y4P1; in the data active = inhibition above about 40%
Target sequence (Q9Y4P1 whole entry, looked up): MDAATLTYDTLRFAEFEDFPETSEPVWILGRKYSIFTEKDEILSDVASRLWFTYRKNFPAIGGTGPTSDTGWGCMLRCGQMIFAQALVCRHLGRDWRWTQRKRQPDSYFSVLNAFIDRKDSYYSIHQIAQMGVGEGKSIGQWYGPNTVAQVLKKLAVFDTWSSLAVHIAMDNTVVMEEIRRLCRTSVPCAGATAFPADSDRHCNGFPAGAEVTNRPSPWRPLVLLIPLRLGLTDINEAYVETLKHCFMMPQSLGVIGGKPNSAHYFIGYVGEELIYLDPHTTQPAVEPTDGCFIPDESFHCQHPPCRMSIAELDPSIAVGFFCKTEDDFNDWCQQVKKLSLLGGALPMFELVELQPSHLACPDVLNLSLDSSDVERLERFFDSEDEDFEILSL
Efflux pump mplx – inhibitors of Candida efflux pumps in yeast, primary screen, S. cerevisiae, Nile Red, multiplex. inhibition, % at 10 µM. S. cerevisiae Candida pump triplex. hit rate 0.44% among 330,000;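 active = plate passing quality check with inhibition over a set limit, or well fluorescence over plate mean plus 4 SD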;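 note: Nile Red retained in pooled yeast measured as flow cytometry median fluorescence; 0% = buffer negative control and 100% = Enniatin B positive control; higher means more Nile Red kept so more efflux inhibition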
ATG4B conf – ATG4B protease inhibitors, retest, confirmation, biochemical, fluorescence, single concentration; shares compounds with ATG4B inhibitor; ATG4B protease fluorescent substrate cleavage assay; inhibition, % at 8.33 µM; hit rate 92% among 320; AID 504757, 2011; in the data active = inhibition above about 39%
PLA2 ctr – PLA2 enzyme inhibition, counter-screen for ATG4B inhibitor project, biochemical, single concentration, uHTS hits; shares compounds with ATG4B inhibitor; purified PLA2, NBD-C6-HPC fluorescence, 45 min; inhibition, % at 8.33 µM; hit rate 66% among 1,600; AID 588402, 2011; in the data active = inhibition above about 50%
Target sequence (P04054 whole entry, looked up): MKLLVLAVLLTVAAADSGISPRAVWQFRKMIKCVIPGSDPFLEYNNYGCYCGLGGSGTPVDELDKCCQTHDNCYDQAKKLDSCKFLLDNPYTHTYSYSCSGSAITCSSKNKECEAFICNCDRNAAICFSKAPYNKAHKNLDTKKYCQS
* marks the source's active call; other numbers are inactive results; i = inactive; x = not tested or not shown.

SMILES	GRK2 inh	Yeast superoxide	ATG4B inhibitor	Efflux pump mplx	PLA2 ctr	others
CCN(C(=O)COC(=O)c1ccc(F)c(S(=O)(=O)N2CCOCC2)c1)C1CCS(=O)(=O)C1 (configuration not stated)	0	106	-3	0	x
Cc1cccc(CN2CCC(n3nccc3NC(=O)CCCc3ccccc3)CC2)n1	17	110	-3	0	x
O=C(CN1C(=O)COc2ccccc21)NCCCN1CCc2ccccc2C1	0	102	76*	0	-12
CCSc1nnc(NC(=O)CSc2nnc(Cc3cccn3C)n2CCc2ccccc2)s1	2	72	58*	0	52*
O=C(Nc1nc(-c2ccccn2)cs1)C1CC(=O)N(c2ccc3c(c2)OCCO3)C1 (configuration not stated)	4	89	-1	0	x
CCC1(C)NC(=O)N(CC(=O)NCC(=O)Nc2c(C)cc(C)cc2C)C1=O (configuration not stated)	6	103	3	0	x
COc1ccc(S(=O)(=O)N2CCCCC2)cc1NC(=O)Cc1cccc(C(F)(F)F)c1	x	x	3	x	x
CC(C)(C)CN1CCNC(=O)C1CC(=O)N1CCN(c2ccccc2)CC1 (configuration not stated)	2	87	15	0	x
NC(=O)Cc1ccc(Nc2nnc(-c3ccc(O)cc3)c3ccccc23)cc1	3	94	92*	0	91*
CCN1CCN(c2nc3c(C)cccn3c(=O)c2/C=C(\C#N)S(=O)(=O)c2ccc(C)cc2)CC1	0	90	67*	0	68*
O=C(c1ccccc1Oc1ccc(C(F)(F)F)cc1[N+](=O)[O-])N1CCOCC1	3	94	-8	0	x
O=C(CCN1C(=O)/C(=C/c2ccccc2Cl)SC1=S)Nc1ccccc1C(=O)O	1	115	58*	0	51*
Cc1ccc(S(=O)(=O)Oc2ccc(/C=C3\C(=N)N4N=C(S(C)(=O)=O)SC4=NC3=O)cc2)cc1	1	106	66*	0	77*
CCc1nc(N2CCCCC2)c2oc3ccccc3c2n1	0	99	53*	0	61*
O=C1C(=C(c2ccccc2)c2ccccc2)Nc2ccccc21	0	69	43*	0	50*
O=C(N/N=C/c1ccccc1Cl)c1nc2ccc([N+](=O)[O-])cc2c(=O)[nH]1	0	81	41*	0	43	ATG4B conf=66*
CCc1nc(N2CCCC(C)C2)c2oc3ccccc3c2n1 (configuration not stated)	0	117	43*	0	52*
C[C@@H](NC(=O)[C@@H]1Cc2ccccc2CN1C(=O)OC(C)(C)C)C(=O)NC1CCCC1	0	110	-4	0	x
COC1=CC(=O)C(O)=C(CCCCCCC/C=C/CCCCCCCC2=C(O)C(=O)C=C(OC)C2=O)C1=O	2	91	52*	0	78*
COCC(C)OC(=O)/C(C#N)=C\c1coc2ccc(C)cc2c1=O (configuration not stated)	11	111	62*	0	49
CS(=O)(=O)N(Cc1ccc(Cl)cc1)c1ccc(C(=O)N2CCN(c3ccccc3)CC2)cc1	0	113	9	0	x
Cc1cc2nc(C3CCN(C(=S)NCCCOC(C)C)CC3)[nH]c2cc1C	0	104	-11	0	x
O=C(CN1C(=O)COc2ccccc21)NCCCN1CCN(Cc2ccccc2)CC1	0	92	-19	0	x
Cc1ccc(/C=C2\SC(=S)N(C(Cc3ccccc3)C(=O)O)C2=O)cc1 (configuration not stated)	1	113	48*	0	22	ATG4B conf=79*
CC(=O)c1cccc(NC(=O)C2CCCCC2)c1	0	120	-14	0	x
SMILES	GRK2 inh	Yeast superoxide	ATG4B inhibitor	Efflux pump mplx	PLA2 ctr	others
Cc1cc(C(=O)N/N=C\c2cc(C(C)(C)C)ccc2O)n[nH]1	0	92	47*	0	55*
CC(CCc1ccccc1)NC(=O)COC(=O)c1ccccc1O (configuration not stated)	2	100	-5	0	x
COc1ccc(NC(=O)Nc2ccc3c(c2)C(=O)N([C@H](C)CO)C[C@H](C)[C@@H](CN(C)C(=O)Nc2ccc(OC)cc2)O3)cc1	4	100	-6	0	x
Cc1ccc(-c2n[nH]c(=O)c3ccccc23)cc1S(=O)(=O)NCCO	2	88	-10	0	x
CCCn1c(=O)c2sccc2n2c(CCCC(=O)NCc3cccnc3)nnc12	0	89	-7	0	x
O=C(CCN1C(=O)/C(=C/c2ccco2)SC1=S)Nc1ccc(O)cc1C(=O)O	10	99	43*	0	0
O=C(NC1=NCCS1)c1cccc(OC(F)F)c1	0	109	-1	0	x
Cc1[nH]c2ccccc2c1/C=C/c1nc2ccccc2c(=O)n1-c1ccc([N+](=O)[O-])cc1	0	93	-8	0	x
N#C/C(=C\N1CCCCC1)S(=O)(=O)c1ccc(Cl)cc1	0	95	-7	0	x
O=C(COc1ccc(F)c(Cl)c1)N1CCN(c2ccccn2)CC1	1	100	1	0	x
CCc1cccc(C)c1NC(=O)CCCSc1nc2ccccc2s1	2	97	65*	0	57*
COc1ccc(C2(CCN)CC(C)N(C)CC2C)cc1 (configuration not stated)	0	97	2	0	x
CCn1c(C)c(C)c2cc(C(=O)N3CCc4ccccc4C3)ccc21	2	96	72*	0	74*
Oc1ccccc1C1CCCCC1c1ccccc1 (configuration not stated)	2	97	52*	0	49
Cc1cc(C)c(OCC(=O)Nc2cccc(NC(=O)c3ccco3)c2)c(Br)c1	0	i	60*	0	63*
O=C(Nc1nc2c(cc3c4c(cccc42)CC3)s1)c1ccccc1Cl	4	98	43*	0	45	ATG4B conf=60*
O=C(NCc1cccc(C(F)(F)F)c1)N1CCN(S(=O)(=O)c2ccccc2F)CC1	2	99	51*	0	46	ATG4B conf=61*
Cc1n[nH]c(=O)c2c(NC(=O)CSc3nc4ccccc4c(=O)n3-c3ccc(OC(F)F)cc3)oc(C)c12	6	91	41*	0	75*
CCOc1ccc(NS(=O)(=O)c2csc(C(N)=O)c2)cc1	0	104	6	0	x
O=S(=O)(NCc1cn2ccccc2n1)c1cccs1	0	85	1	0	x
CC(Sc1nnnn1-c1ccc(Cl)cc1)C(=O)NCC(=O)Nc1ccc(F)c(F)c1F (configuration not stated)	2	83	-11	0	x
COc1ccc(C(=O)c2cnc3ccccc3c2-c2ccccc2)cc1	0	100	72*	0	83*
Cc1[nH]c2ccc(C(=O)NCCCN3CCCC3)cc2c1C	0	99	-9	1	x
Cn1cc([C@@H]2C[C@H]3CN(C4CCCC4)C(=O)[C@]34CCCN24)c(-c2ccccc2)n1	0	110	-10	0	x
COc1ccc(S(=O)(=O)N2CCC(C(=O)N3CCc4ccccc4C3)CC2)cc1C	4	97	56*	0	50*
